Assay [1] can be described thus: ATG_TAL_CIS: Attagene CIS-FACTORIAL HepG2 Assay for human TAL Basal Promoter (AID 2282966; active = hit-call score of the fitted dose curve at least 0.9, where 1 is the maximum; inactive = score below 0.9;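 also: background control endpoint measuring basal TAL promoter reporter mRNA not a specific factor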). To be noted: HepG2 Attagene cis-factorial TAL promoter reporter; actives raise or lower the signal. A digest of the protocol: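 HepG2 cells were transiently transfected with promoter-driven multiplexed reporter units and dosed for 24 h. Reporter mRNA was measured by RT-PCR with capillary electrophoresis fluorescence; bidirectional fits used DMSO as baseline, serving as a background control.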

The nature of assay [2]: ATG_TGFb_CIS: Attagene CIS-FACTORIAL HepG2 Assay for human Transforming Growth Factor (TGF) (AID 2282967; active = hit-call score of the fitted dose curve at least 0.9, where 1 is the maximum; inactive = score below 0.9). To be noted: HepG2 Attagene CIS TGFb reporter, mRNA transcription; actives raise or lower the signal. A digest of the protocol: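 Cells were dosed for 24 hours, after which total RNA was reverse-transcribed and reporter sequences amplified, labeled and sized by capillary electrophoresis. Activity was fitted in both directions against DMSO.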

Assay [3] is described as follows: ATG_VDRE_CIS: Attagene CIS-FACTORIAL HepG2 Assay for human Vitamin D Receptor Element (VDRE) (AID 2282968; active = hit-call score of the fitted dose curve at least 0.9, where 1 is the maximum; inactive = score below 0.9). The conditions noted are these: HepG2 VDRE cis-reporter transcription, actives raise or lower the signal. The method in brief:
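Reporter mRNA induction, quantified by capillary electrophoresis of fluorescently labelled RT-PCR products, was read 24 h after dosing HepG2 cells carrying transiently transfected cis-regulated reporter units; gain or loss relative to DMSO.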

In assay [4] the target is X-box-binding protein 1 (Homo sapiens) (UniProt P17861). Briefly: ATG_Xbp1_CIS: Attagene CIS-FACTORIAL HepG2 Assay for human X-box Binding Protein 1 (XBP1) (AID 2282972; active = hit-call score of the fitted dose curve at least 0.9, where 1 is the maximum; inactive = score below 0.9). To be noted: HepG2 XBP1 cis-element reporter, Attagene multiplex; actives raise or lower the signal. A digest of the protocol: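 After a 24-hour chemical exposure of HepG2 cells carrying cis-regulated reporters, reporter mRNA levels are assessed. Quantification uses RT-PCR, 6-FAM labelling and capillary electrophoresis. Gain- or loss-of-signal is fitted against DMSO.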
Sequence of X-box-binding protein 1 (Homo sapiens) (P17861 whole entry, looked up): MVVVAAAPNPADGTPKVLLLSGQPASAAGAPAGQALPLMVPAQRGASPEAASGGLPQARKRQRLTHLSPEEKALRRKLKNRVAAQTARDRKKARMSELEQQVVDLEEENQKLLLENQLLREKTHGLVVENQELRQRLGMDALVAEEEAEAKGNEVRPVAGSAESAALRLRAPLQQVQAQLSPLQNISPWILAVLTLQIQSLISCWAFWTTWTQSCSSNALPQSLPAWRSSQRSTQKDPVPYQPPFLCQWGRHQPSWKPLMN

The nature of assay [5]: ATG_M_19_TRANS: Attagene TRANS-FACTORIAL HepG2 Assay for M19 Transcription Factor (Internal Marker) (AID 2282974). To be noted: HepG2 Attagene TRANS-FACTORIAL M19 internal marker reporter. The method in brief:
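Background-control readout: after 24 h chemical exposure of transfected HepG2 carrying GAL4-driven reporter units, RNA was reverse-transcribed, amplified, fluorescently labeled and sized by capillary electrophoresis; gain-of-signal fit against DMSO.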

Assay [6] is described as follows: ATG_GAL4_TRANS: Attagene TRANS-FACTORIAL HepG2 Assay for GAL4 (Internal Marker) (AID 2282976). To be noted: HepG2 Attagene TRANS GAL4 internal marker reporter. The method in brief: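 HepG2 cells transiently transfected with multiplexed GAL4-UAS reporter constructs were dosed for 24 h. Reporter mRNA was measured by RT-PCR, 6-FAM primer extension, HpaI digestion and capillary electrophoresis, and gain of signal was fitted relative to DMSO.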

The target in assay [7] is Glucocorticoid receptor (Homo sapiens) (UniProt P04150). Briefly: ATG_GR_TRANS: Attagene TRANS-FACTORIAL HepG2 Assay for human Glucocorticoid Receptor (GR) (AID 2282978).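 Also: activators score as hits since higher reporter transcript over DMSO is fitted.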 The conditions noted are these: HepG2 Attagene TRANS GR reporter, mRNA transcription. A digest of the protocol:
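Readout is reporter transcript from a chimeric GR-Gal4 acting on GAL4-UAS in transfected human HepG2 liver cells after 24 h exposure, quantified by RT-PCR and capillary electrophoresis. Activation fitted upward against DMSO.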

Assay [8] has as its target Bile acid receptor (Homo sapiens) (UniProt Q96RI1). Briefly: ATG_FXR_TRANS: Attagene TRANS-FACTORIAL HepG2 Assay for Farnesoid X Receptor (FXR) (AID 2282979).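 Also: hits raise reporter mRNA above DMSO so AC50 marks FXR activation.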 The conditions noted are these: HepG2 Attagene TRANS FXR-GAL4 reporter transcription. A digest of the protocol:
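HepG2 cells transiently transfected with reporter constructs in which a chimeric FXR-GAL4 protein drives a GAL4-UAS reporter; 24 h compound exposure. Reporter mRNA measured by RT-PCR, FAM labelling, HpaI digestion and capillary electrophoresis; gain-of-signal versus DMSO.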

In assay [9] the target is Oxysterols receptor LXR-alpha (Homo sapiens) (UniProt Q13133). Kind of assay: ATG_LXRa_TRANS: Attagene TRANS-FACTORIAL HepG2 Assay for human Liver X Receptor alpha (LXRa) (AID 2282980). To be noted: HepG2 Attagene TRANS reporter, LXRa transactivation. A digest of the protocol:
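HepG2 cells were transiently transfected with multiplexed reporter units driven by chimeric LXRa–GAL4 fusion proteins, then dosed for 24 h. Reporter mRNA was quantified by RT-PCR, fluorescent labelling and capillary electrophoresis; gain of signal fitted against DMSO baseline.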

Assay [10] addresses Hepatocyte nuclear factor 4-alpha (Homo sapiens) (UniProt P41235). Briefly: ATG_HNF4a_TRANS: Attagene TRANS-FACTORIAL HepG2 Assay for human Hepatocyte Nuclear Factor 4 alpha (HNF4a) (AID 2282982). To be noted: HepG2 HNF4a transactivation reporter, mRNA readout. The method in brief:
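Readout is fluorescent reporter-transcript fragments resolved by capillary electrophoresis after RT-PCR from HepG2 cells dosed for 24 h. Cells carried transfected GAL4-UAS reporter constructs measuring exogenous NR-GAL4 chimera activity; DMSO served as baseline.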

The nature of assay [11]: ATG_M_06_TRANS: Attagene TRANS-FACTORIAL HepG2 Assay for M06 Transcription Factor (Internal Marker) (AID 2282983).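 Also: reporter transcript level by RT-PCR then capillary electrophoresis fluorescence.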 The conditions noted are these: HepG2 Attagene TRANS M06 internal marker reporter. A digest of the protocol: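 HepG2 cells transiently transfected with multiplexed GAL4-UAS reporter transcription units; after 24 h compound exposure, reporter mRNA measured by RT-PCR, FAM-labelled primer extension, HpaI digestion and capillary electrophoresis. Gain-of-signal fitted versus DMSO baseline; background control readout.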

The nature of assay [12]: ATG_M_32_TRANS: Attagene TRANS-FACTORIAL HepG2 Assay for M32 Transcription Factor (Internal Marker) (AID 2282984). The conditions noted are these: HepG2 Attagene TRANS M32 internal marker reporter. The method in brief: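 Measures reporter mRNA induction in human HepG2 liver cells after 24 h chemical treatment. Transcripts from transiently transfected GAL4-UAS reporter units are amplified, fluorescently labelled and sized by capillary electrophoresis; gain of signal relative to DMSO.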

For assay [13], the target named is Nuclear receptor subfamily 4 group A member 2 (Homo sapiens) (UniProt P43354). Kind of assay: ATG_NURR1_TRANS: Attagene TRANS-FACTORIAL HepG2 Assay for human Nuclear Receptor Related Protein 1 (NURR1) (AID 2282985). The conditions noted are these: HepG2 Attagene TRANS reporter, mRNA readout. A digest of the protocol: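 Transient transfection of HepG2, human liver cells, with multiple GAL4-UAS reporter transcription units. Cells dosed 24 h, RNA isolated, reverse-transcribed, PCR-amplified, FAM-labelled, HpaI-digested, sized by capillary electrophoresis. DMSO served as negative control.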
Sequence of Nuclear receptor subfamily 4 group A member 2 (Homo sapiens) (P43354 whole entry, looked up, the tested form may be a part): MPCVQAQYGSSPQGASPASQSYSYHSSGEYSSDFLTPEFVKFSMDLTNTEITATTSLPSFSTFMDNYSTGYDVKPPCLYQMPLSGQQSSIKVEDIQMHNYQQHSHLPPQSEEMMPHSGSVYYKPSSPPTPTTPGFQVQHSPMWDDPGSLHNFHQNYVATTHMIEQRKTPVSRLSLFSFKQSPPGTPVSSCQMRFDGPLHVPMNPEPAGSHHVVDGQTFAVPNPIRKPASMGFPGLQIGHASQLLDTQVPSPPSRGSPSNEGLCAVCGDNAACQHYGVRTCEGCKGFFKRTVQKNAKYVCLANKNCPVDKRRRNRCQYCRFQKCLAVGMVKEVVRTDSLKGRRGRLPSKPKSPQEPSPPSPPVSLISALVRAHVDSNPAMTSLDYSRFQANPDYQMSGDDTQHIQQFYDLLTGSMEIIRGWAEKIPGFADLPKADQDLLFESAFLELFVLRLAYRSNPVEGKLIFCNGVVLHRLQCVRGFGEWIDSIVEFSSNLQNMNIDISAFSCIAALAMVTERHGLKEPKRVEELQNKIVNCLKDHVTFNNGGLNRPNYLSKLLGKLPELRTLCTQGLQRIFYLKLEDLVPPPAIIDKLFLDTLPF

Assay [14] has as its target Transcriptional activator Myb (Homo sapiens) (UniProt P10242). Kind of assay: ATG_Myb_CIS: Attagene CIS-FACTORIAL HepG2 Assay for human Myeloblastosis (Myb) Proto-Oncogene Transcription Factor (AID 2282986; active = hit-call score of the fitted dose curve at least 0.9, where 1 is the maximum; inactive = score below 0.9). The conditions noted are these: HepG2 Attagene CIS-FACTORIAL Myb reporter transcription; actives raise or lower the signal. The method in brief:
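Reporter mRNA is quantified by RT-PCR and capillary electrophoresis 24 h after dosing HepG2 cells transfected with cis-regulated reporter units, which track endogenous transcription factor activity. Gain and loss of signal are fitted versus DMSO baseline.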

Assay [15] addresses Nuclear respiratory factor 1 (Homo sapiens) (UniProt Q16656). Briefly: ATG_NRF1_CIS: Attagene CIS-FACTORIAL HepG2 Assay for human Nuclear Respiratory Factor 1 (NRF1) Orphan Gene (AID 2282987; active = hit-call score of the fitted dose curve at least 0.9, where 1 is the maximum; inactive = score below 0.9). The conditions noted are these: HepG2 NRF1 cis-element reporter, Attagene multiplex; actives raise or lower the signal. The method in brief:
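Endogenous NRF1-driven reporter transcription in transfected HepG2 cells after 24 h treatment. Readout: RT-PCR products, 6-FAM labelled and resolved by capillary electrophoresis; changes fitted both directions relative to DMSO.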

Assay [16] concerns the target Nuclear receptor subfamily 1 group I member 3 (Homo sapiens) (UniProt Q14994). Kind of assay: ATG_CAR_TRANS: Attagene TRANS-FACTORIAL HepG2 Assay for human Constitutive Androstane Receptor (CAR) (AID 2282969).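 Also: activators raise reporter mRNA above DMSO so AC50 marks induction.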 The conditions noted are these: HepG2 Attagene TRANS-FACTORIAL CAR reporter. The method in brief: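 Readout is reporter mRNA induction, quantified by fluorescent primer extension and capillary electrophoresis after RT-PCR. Cells were HepG2 transiently carrying chimeric NR-Gal4 constructs with GAL4-UAS reporters, treated for 24 h; activity scored upward from DMSO.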

Assay [17] has as its target Estrogen receptor (Homo sapiens) (UniProt P03372). Kind of assay: ATG_ERa_TRANS: Attagene TRANS-FACTORIAL HepG2 Assay for human Estrogen Receptor alpha (ERa) (AID 2282970). The conditions noted are these: HepG2 Attagene TRANS ERa GAL4 reporter, mRNA. A digest of the protocol: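 HepG2 cells transiently transfected with multiplexed GAL4-UAS reporter units; ERa activity read via exogenous chimeric NR-Gal4 protein. After 24 hour compound exposure, reporter mRNA measured by RT-PCR with 6-FAM labelling and capillary electrophoresis; gain-of-signal fitted relative to DMSO.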

Assay [18] addresses Oxysterols receptor LXR-beta (Homo sapiens) (UniProt P55055). Briefly: ATG_LXRb_TRANS: Attagene TRANS-FACTORIAL HepG2 Assay for human Liver X Receptor beta (LXRb) (AID 2282981). To be noted: HepG2 Attagene TRANS GAL4-LXRb reporter, mRNA. A digest of the protocol:
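Transient transfection HepG2 (multiplexed RTUs, GAL4-UAS); NR-Gal4 chimera; 24 h exposure; RNA → RT-PCR → 6-FAM primer extension → HpaI → CE; increase vs DMSO.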

The target in assay [19] is Estrogen-related receptor gamma (Homo sapiens) (UniProt P62508). Briefly: ATG_ERRg_TRANS: Attagene TRANS-FACTORIAL HepG2 Assay for human Estrogen-Related Receptor gamma (ERRg) (AID 2282977).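 Also: hits increase reporter signal over DMSO so potencies reflect activators.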 The conditions noted are these: HepG2 Attagene TRANS reporter, ERRg transactivation. A digest of the protocol: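 Transfect HepG2 with multiple GAL4-UAS reporter transcription units; dose chemicals 24 h; isolate RNA, reverse-transcribe with oligo(dT), PCR-amplify, label with 6-FAM, digest with HpaI; size fragments by capillary electrophoresis. DMSO serves as negative control.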

Several values for one entry are separate records, joined by “and”; a condition that tells them apart may be missing. Equal entries are not always repeated. Results filed as inconclusive are left out. A structure can be active in one record and inactive in another. Activity calls are given as the source filed them. The calls were made as follows, unless noted: active = hit-call score of the fitted dose curve at least 0.9, where 1 is the maximum; inconclusive = response in the unintended direction; inactive = score below 0.9.

Results on three molecules are retold here after PubChem BioAssay (EPA / NIEHS).

Sequence of Hepatocyte nuclear factor 4-alpha (Homo sapiens) (P41235 whole entry, looked up, the tested form may be a part): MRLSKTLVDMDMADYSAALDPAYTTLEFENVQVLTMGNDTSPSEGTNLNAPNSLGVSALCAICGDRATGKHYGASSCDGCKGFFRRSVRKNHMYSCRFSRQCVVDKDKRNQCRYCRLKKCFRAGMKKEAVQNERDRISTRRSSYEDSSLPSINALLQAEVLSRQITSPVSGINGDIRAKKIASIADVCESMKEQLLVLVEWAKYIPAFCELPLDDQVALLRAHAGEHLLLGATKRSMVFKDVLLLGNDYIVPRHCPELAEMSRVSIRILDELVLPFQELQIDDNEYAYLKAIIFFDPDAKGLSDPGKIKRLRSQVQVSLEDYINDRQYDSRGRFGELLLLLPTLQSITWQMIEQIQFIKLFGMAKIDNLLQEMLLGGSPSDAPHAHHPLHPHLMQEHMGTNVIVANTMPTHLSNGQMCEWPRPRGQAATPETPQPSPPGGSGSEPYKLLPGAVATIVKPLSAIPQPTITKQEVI
Sequence of Bile acid receptor (Homo sapiens) (Q96RI1 whole entry, looked up, the tested form may be a part): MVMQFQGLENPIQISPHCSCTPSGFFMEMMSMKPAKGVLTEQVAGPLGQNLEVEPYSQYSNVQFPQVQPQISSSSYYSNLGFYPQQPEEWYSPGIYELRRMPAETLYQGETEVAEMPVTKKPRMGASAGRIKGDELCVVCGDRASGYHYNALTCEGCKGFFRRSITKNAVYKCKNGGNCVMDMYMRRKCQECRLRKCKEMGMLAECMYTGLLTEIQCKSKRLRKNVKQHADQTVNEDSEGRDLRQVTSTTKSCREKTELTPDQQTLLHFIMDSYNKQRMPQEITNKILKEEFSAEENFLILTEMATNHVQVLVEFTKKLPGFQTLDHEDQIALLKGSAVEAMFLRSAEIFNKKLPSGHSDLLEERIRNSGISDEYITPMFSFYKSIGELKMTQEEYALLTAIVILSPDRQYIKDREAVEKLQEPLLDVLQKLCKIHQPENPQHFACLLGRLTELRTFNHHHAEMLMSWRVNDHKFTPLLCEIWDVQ
Sequence of Oxysterols receptor LXR-alpha (Homo sapiens) (Q13133 whole entry, looked up, the tested form may be a part): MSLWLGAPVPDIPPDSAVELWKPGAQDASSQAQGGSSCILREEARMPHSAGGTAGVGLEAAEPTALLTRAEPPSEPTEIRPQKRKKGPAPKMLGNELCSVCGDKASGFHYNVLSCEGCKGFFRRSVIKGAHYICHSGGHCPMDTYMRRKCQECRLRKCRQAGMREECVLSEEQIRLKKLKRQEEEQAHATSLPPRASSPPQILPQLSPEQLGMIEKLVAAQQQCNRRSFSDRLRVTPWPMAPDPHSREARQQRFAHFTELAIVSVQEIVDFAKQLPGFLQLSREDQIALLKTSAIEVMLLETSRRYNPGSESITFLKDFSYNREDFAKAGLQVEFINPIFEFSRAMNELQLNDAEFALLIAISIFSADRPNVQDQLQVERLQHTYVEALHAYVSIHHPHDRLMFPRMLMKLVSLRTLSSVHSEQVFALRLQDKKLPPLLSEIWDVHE
Sequence of Transcriptional activator Myb (Homo sapiens) (P10242 whole entry, looked up): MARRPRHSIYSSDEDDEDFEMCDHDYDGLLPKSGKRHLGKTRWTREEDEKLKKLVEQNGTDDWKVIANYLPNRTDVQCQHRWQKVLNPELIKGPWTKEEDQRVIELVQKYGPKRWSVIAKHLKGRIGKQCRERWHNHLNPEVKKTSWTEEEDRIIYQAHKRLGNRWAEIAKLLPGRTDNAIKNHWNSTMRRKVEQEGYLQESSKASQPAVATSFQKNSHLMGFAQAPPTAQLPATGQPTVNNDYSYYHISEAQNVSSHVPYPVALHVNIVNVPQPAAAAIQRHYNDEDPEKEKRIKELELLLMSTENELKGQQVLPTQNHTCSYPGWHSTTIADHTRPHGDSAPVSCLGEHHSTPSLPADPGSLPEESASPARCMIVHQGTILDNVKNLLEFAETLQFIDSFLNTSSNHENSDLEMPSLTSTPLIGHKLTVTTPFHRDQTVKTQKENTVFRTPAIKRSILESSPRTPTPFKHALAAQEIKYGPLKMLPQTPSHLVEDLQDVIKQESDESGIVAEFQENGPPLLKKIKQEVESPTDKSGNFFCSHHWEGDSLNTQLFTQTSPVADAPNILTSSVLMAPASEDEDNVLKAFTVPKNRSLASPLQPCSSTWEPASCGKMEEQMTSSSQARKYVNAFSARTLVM
Sequence of Nuclear respiratory factor 1 (Homo sapiens) (Q16656 whole entry, looked up): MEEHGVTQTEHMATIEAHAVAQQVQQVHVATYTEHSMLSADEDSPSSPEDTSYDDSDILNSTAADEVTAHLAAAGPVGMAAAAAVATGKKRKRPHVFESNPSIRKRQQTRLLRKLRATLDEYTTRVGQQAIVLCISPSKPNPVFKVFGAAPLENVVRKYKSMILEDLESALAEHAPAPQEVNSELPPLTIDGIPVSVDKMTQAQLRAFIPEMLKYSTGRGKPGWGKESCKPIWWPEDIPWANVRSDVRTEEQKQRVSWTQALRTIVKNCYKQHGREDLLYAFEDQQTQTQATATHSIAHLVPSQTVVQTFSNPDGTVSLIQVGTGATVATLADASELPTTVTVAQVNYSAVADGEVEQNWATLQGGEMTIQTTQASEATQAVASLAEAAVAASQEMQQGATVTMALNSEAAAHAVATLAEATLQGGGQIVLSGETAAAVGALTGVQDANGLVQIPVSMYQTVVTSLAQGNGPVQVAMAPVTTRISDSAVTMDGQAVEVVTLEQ
Sequence of Glucocorticoid receptor (Homo sapiens) (P04150 whole entry, looked up, the tested form may be a part): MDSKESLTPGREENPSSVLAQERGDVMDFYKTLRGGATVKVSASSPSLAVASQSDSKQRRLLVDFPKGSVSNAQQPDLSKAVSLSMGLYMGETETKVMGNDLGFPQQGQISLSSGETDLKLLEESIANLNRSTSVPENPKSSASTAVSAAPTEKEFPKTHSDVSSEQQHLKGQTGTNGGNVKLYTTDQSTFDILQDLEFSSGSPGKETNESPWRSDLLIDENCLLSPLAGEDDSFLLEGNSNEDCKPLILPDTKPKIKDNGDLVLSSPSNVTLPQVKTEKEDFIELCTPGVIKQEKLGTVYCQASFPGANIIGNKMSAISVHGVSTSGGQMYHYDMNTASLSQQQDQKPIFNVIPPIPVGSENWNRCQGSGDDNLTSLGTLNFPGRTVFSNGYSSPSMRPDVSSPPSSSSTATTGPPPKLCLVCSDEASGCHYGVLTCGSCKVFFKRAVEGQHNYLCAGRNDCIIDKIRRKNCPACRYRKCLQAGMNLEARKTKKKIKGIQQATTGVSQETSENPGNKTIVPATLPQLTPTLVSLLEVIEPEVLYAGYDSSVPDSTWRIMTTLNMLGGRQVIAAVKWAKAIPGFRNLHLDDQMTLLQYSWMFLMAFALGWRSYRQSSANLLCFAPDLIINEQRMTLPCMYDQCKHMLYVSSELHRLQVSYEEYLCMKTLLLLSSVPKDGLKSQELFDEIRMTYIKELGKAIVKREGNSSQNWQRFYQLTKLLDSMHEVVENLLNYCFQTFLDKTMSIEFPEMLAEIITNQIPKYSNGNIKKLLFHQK
Sequence of Estrogen receptor (Homo sapiens) (P03372 whole entry, looked up, the tested form may be a part): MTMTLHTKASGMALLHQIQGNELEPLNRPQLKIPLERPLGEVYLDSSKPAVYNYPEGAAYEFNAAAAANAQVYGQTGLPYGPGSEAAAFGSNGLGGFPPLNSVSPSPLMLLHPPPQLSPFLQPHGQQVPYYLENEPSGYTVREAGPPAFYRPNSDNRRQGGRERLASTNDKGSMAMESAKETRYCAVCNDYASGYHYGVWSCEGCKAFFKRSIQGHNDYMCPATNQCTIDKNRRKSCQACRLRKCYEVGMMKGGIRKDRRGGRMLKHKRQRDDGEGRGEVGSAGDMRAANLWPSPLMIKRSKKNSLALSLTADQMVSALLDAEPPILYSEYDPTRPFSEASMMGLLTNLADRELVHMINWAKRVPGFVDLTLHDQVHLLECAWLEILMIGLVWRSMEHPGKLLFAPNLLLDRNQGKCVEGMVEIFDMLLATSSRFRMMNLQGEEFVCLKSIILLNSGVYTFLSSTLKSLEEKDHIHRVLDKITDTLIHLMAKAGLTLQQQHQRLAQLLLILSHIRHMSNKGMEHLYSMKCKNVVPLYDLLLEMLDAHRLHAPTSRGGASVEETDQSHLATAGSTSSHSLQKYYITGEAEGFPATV

Usually AC50 stands for the concentration giving half of the maximal activity seen. Take `CCCCOC(=O)c1ccc(O)cc1`: the outcome in assay [1], in assay [2], in assay [3], in assay [4], in assay [5] and in [6] was inactive. Moreover, the call in assay [7], in assay [8], in assay [9], in assay [10], in [11] and in assay [12] was inactive. Besides, the molecule was classed as inactive in assay [13], in assay [14] and in assay [15]. The AC50 in [3] was 72.4 µM (active) and 51.8 µM (active); in assay [4], 107 µM (active); in assay [8], 66.1 µM (active); in [13], 100 µM (active); in assay [14] it was 162 µM (active); in assay [15] it was 100 µM (active).
With `CCCCCCCCOC(=O)c1cc(O)c(O)c(O)c1`, the call in [1], in assay [2], in assay [3], in [16], in assay [4] and in assay [7] was inactive. In addition, the molecule was called inactive in assay [18], in assay [10], in assay [11], in assay [12], in assay [14] and in [15]. For the same molecule, the AC50 in assay [17] was 20 µM (active); in [8], 43 µM (active); in assay [9], 52.2 µM (active); in assay [13], 24.2 µM (active).
Take `CCN(CC)C(=O)c1cc(S(=O)(=O)Cc2ccccc2)c(N2CCC(c3ccccc3)CC2)cc1N(CC)CCN(C)C`: the molecule was called inactive in [1], in assay [2], in assay [3], in assay [16], in [17] and in [4]. Also, the result in assay [19], in assay [7], in assay [9], in [10], in [11] and in assay [14] was inactive. Further, the call in [15] was inactive.
